# From the supplement of paper PMC8007513
# Structures can show the parent of a compound that is named as a salt. ± gives the standard error. Among all 1,300 compounds or so, about 75 (6%) showed an effect of 50% or more. Shown is part of a subset that was picked to be rich in strong results.
# Test system: Trichoderma virens ATCC 9645
# Test: growth yield (OD600) relative to untreated control; higher = less growth inhibition
# Details: compound concentration: 100 uM
# In short: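 Plates were read for OD600 at 40 h and 72 h after Trichoderma virens ATCC 9645 spores (15,000 spores ml^−1 in potato dextrose broth) were grown at 30 °C with library compounds at 100 μM final, with or without a biocide at 200 ng ml^−1. Growth is stated relative to the control with neither agent, as the mean of duplicate screens.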
Compound,growth yield (40 h),growth yield (72 h)
O=C1C(O)=C([C@H]2CC[C@H](c3ccc(Cl)cc3)CC2)C(=O)c2ccccc21 [Atovaquone],95.1 ± 4.3%,97.4 ± 1.6%
C[C@]1(Cn2ccnn2)[C@H](C(=O)O)N2C(=O)C[C@H]2S1(=O)=O [Tazobactam],98.96 ± 0.79%,96.8 ± 1.4%
Nc1nc2c(ncn2COCCO)c(=O)[nH]1 [Acyclovir],103.7 ± 0.48%,101 ± 1.7%
CN1CCC(=C2c3ccccc3Sc3ccccc32)CC1 [Pimethixene maleate],85.77 ± 0.64%,95.2 ± 1.9%
C=C(NC(=O)C(=C)NC(=O)c1csc(C2=N[C@@H]3c4csc(n4)[C@H]4NC(=O)c5csc(n5)[C@H]([C@](C)(O)[C@@H](C)O)NC(=O)[C@H]5CSC(=N5)/C(=C/C)NC(=O)[C@H]([C@@H](C)O)NC(=O)c5csc(n5)[C@]3(CC2)NC(=O)[C@H](C)NC(=O)C(=C)NC(=O)[C@H](C)NC(=O)[C@H]([C@@H](C)CC)N[C@@H]2C=Cc3c([C@H](C)O)cc(nc3[C@H]2O)C(=O)O[C@@H]4C)n1)C(N)=O [Thiostrepton],96.6 ± 2.9%,99 ± 2.1%
NCc1ccc(S(N)(=O)=O)cc1 [Mafenide hydrochloride],107 ± 2.5%,111 ± 4.2%
CCCCC[C@H](O)/C=C/[C@H]1[C@H](O)CC(=O)[C@@H]1CCCCCCC(=O)O [Alprostadil],107 ± 8.4%,101 ± 6.2%
CCCCCCCN(CC)CCCC(O)c1ccc(NS(C)(=O)=O)cc1 (stereo not drawn) [Ibutilide fumarate],100 ± 2.9%,101 ± 2.5%
CN(C)CCOc1ccc(/C(=C(/CCCl)c2ccccc2)c2ccccc2)cc1 [Toremifene],3.81 ± 0.32%,2.73 ± 0.21%
CCSc1ccc2c(c1)N(CCCN1CCN(C)CC1)c1ccccc1S2 [Thiethylperazine dimalate],3.02 ± 0.16%,2.73 ± 0.42%
CCCN(CCC)CCc1cccc2c1CC(=O)N2 [Ropinirole hydrochloride],99.43 ± 0.64%,103 ± 1.1%
CN(c1nccc(=O)[nH]1)C1CCN(c2nc3ccccc3n2Cc2ccc(F)cc2)CC1 [Mizolastine],94.5 ± 2.4%,96 ± 2.6%
O=c1[nH]c(=O)n([C@H]2C[C@H](O)[C@@H](CO)O2)cc1C(F)(F)F [Trifluridine],109.9 ± 0.95%,106 ± 1.1%
c1ccc2c(CC3=NCCN3)cccc2c1 [Naphazoline hydrochloride],101 ± 2.4%,100%
CC1(C)[C@@H](OC(=O)CCC(=O)O)CC[C@]2(C)[C@H]3C(=O)C=C4[C@@H]5C[C@@](C)(C(=O)O)CC[C@]5(C)CC[C@@]4(C)[C@]3(C)CC[C@@H]12 [Carbenoxolone disodium salt],95 ± 4.1%,94.6 ± 2.1%
O=C(O)CCC(=O)Nc1ccc(S(=O)(=O)Nc2nccs2)cc1 [Succinylsulfathiazole],94.7 ± 3.5%,93.9 ± 2.6%
C/C(=C\C(=O)OCCCCCCCCC(=O)O)C[C@@H]1OC[C@H](C[C@@H]2O[C@H]2[C@@H](C)[C@H](C)O)[C@@H](O)[C@H]1O [Mupirocin],6.04 ± 2.9%,39.5 ± 8.5%
N=C(N)N1CCc2ccccc2C1 [Debrisoquin sulfate],97.5 ± 1.3%,101.8 ± 0.52%
CCCCc1ccc2[nH]c(NC(=O)OC)nc2c1 [Parbendazole],53.4 ± 1.9%,95.9 ± 10%
CCCCOC(=O)c1ccc(O)cc1 [Butylparaben],46.4 ± 2.2%,49.5 ± 0.84%
CCCCCNC(=N)N/N=C/c1c[nH]c2ccc(OC)cc12 [Tegaserod maleate],5.24 ± 0.16%,3.88 ± 0.52%
CCOC(=O)C1=C(C)NC(C)=C(C(=O)OC)C1c1cccc([N+](=O)[O-])c1 (configuration not stated) [Nitrendipine],85.6 ± 1.1%,89.9 ± 3.7%
N[C@H]1CONC1=O [(S)-(-)-Cycloserine],104 ± 3.3%,96.8 ± 3%
CO[C@@]1(NC(=O)C(C(=O)O)c2ccc(O)cc2)C(=O)N2C(C(=O)O)=C(CSc3nnnn3C)CO[C@@H]21 (some centres not stated) [Moxalactam disodium salt],96.1 ± 0.16%,92.71 ± 0.63%

Compound,growth yield (40 h),growth yield (72 h)
O=C1CN(/N=C/c2ccc(-c3ccc([N+](=O)[O-])cc3)o2)C(=O)N1 [Dantrolene sodium salt],93.4 ± 2.2%,99.7 ± 1.4%
CC(=C(CCO)SSCC1CCCO1)N(C=O)Cc1cnc(C)nc1N (stereo in doubt) [Fursultiamine Hydrochloride],104 ± 5.2%,101 ± 3.1%
O=C(NCC(O)CO)c1c(I)c(C(=O)NCC(O)CO)c(I)c(N(CCO)C(=O)CO)c1I (configuration not stated) [Ioversol],101 ± 5.4%,98.1 ± 2.8%
CCCc1nc(C(C)(C)O)c(C(=O)O)n1Cc1ccc(-c2ccccc2-c2nnn[nH]2)cc1 [Olmesartan],100 ± 3.2%,99.8 ± 2.9%
CC(=O)c1ccc2c(c1)N(CCCN1CCC(CCO)CC1)c1ccccc1S2 [Piperacetazine],124 ± 8.6%,119 ± 8.9%
Cc1ccc2c(c1)c1c3n2CCNC3CCC1 (configuration not stated) [Pirlindole mesylate],101 ± 1.1%,104 ± 2.5%
COc1ccccc1O [Guaiacol],103.9 ± 0.95%,102.7 ± 0.32%
Cc1ccccc1OCC(O)CO (configuration not stated) [Mephenesin],98 ± 3.3%,99.5 ± 3.5%
C[C@@H]1CCC[C@H](C)N1NC(=O)c1ccc(Cl)c(S(N)(=O)=O)c1 [Clopamide],99.6 ± 1.8%,103 ± 3%
CC(C)(CO)C(O)C(=O)NCCCO (configuration not stated) [Panthenol (D)],100 ± 4.5%,98.1 ± 3%
C[C@H]1c2cccc(O)c2C(=O)C2=C(O)[C@]3(O)C(=O)C(C(N)=O)=C(O)[C@@H](N(C)C)[C@@H]3[C@@H](O)[C@@H]21 [Doxycycline hydrochloride],93.2 ± 1.8%,92.7 ± 2.7%
CCCCC(CC)CN1CN(CC(CC)CCCC)CC(C)(N)C1 (configuration not stated) [Hexetidine],105 ± 3.2%,118 ± 6.3%
C[C@@H](c1ncncc1F)[C@](O)(Cn1cncn1)c1ccc(F)cc1F [Voriconazole],3.02 ± 1.4%,2.41 ± 0.94%
CC(=O)NCCCS(=O)(=O)O [Acamprosate calcium],98.32 ± 0.48%,95.9 ± 1.7%
CCOC(=O)/C=C(C)/C=C/C=C(C)/C=C/c1c(C)cc(OC)c(C)c1C [Etretinate],110 ± 6.3%,107 ± 5.5%
COc1cccc(N(C)C(=S)Oc2ccc3c(c2)CCCC3)n1 [Liranaftate],0%,0%
OCCN1CCN(CC/C=C2/c3ccccc3Sc3ccc(Cl)cc32)CC1 [Zuclopenthixol dihydrochloride],15.1 ± 1.8%,60.4 ± 5.7%
O=C(O)[C@H]1/C(=C/CO)O[C@@H]2CC(=O)N21 [Clavulanate potassium salt],95.5 ± 2.4%,87.9 ± 3.4%
COc1ccc2[nH]c([S+]([O-])Cc3ncc(C)c(OC)c3C)nc2n1 (configuration not stated) [Tenatoprazole],98.8 ± 4.8%,102 ± 1.6%
CC[C@H](C)C(=O)O[C@H]1CCC=C2C=C[C@H](C)[C@H](CC[C@@H]3C[C@@H](O)CC(=O)O3)[C@H]21 [Mevastatin],103 ± 7.6%,96.2 ± 6.6%
C[N+]1(C)CCC(OC(=O)C(O)(c2ccccc2)C2CCCC2)C1 (stereo not drawn) [Glycopyrrolate],96.26 ± 0.95%,90.72 ± 0.73%
CN(C)CCCSC(=N)N [Dimaprit dihydrochloride],102 ± 3.3%,99.5 ± 3.2%
OCCOCCN1CCN(C2=Nc3ccccc3Sc3ccccc32)CC1 [Quetiapine hemifumarate],108 ± 15%,106 ± 12%
CN(C)CCOC(c1ccccc1)c1ccccc1 [Diphenhydramine hydrochloride],99.9 ± 5.2%,99.4 ± 3.1%

Compound,growth yield (40 h),growth yield (72 h)
O=C(O)c1cn(-c2ccc(F)cc2)c2cc(N3CCNCC3)c(F)cc2c1=O [Sarafloxacin],101 ± 4.1%,97 ± 2.4%
CCN(CC)CCOC(=O)C(c1ccccc1)c1ccccc1 [Adiphenine hydrochloride],98.8 ± 7.6%,96.9 ± 5.5%
COc1cc2ncnc(Nc3ccc(F)c(Cl)c3)c2cc1OCCCN1CCOCC1 [Gefitinib],7.47 ± 0.16%,6.29%
CC(C)(C)NC[C@@H](O)COc1cccc2c1CCCC2=O [(+) -Levobunolol hydrochloride],100.2 ± 0.16%,98.9 ± 0.1%
CCOC(=O)C1=C(COCCN)NC(C)=C(C(=O)OC)C1c1ccccc1Cl (configuration not stated) [Amlodipine],105 ± 12%,113 ± 11%
CC(C)N1CCN(c2ccc(OCC3COC(Cn4cncn4)(c4ccc(Cl)cc4Cl)O3)cc2)CC1 (configuration not stated) [Terconazole],82.44 ± 0.16%,88.4 ± 1.1%
NS(=O)(=O)c1cc(C2(O)NC(=O)c3ccccc32)ccc1Cl (configuration not stated) [Chlorthalidone],102 ± 3.6%,105 ± 3.7%
NS(=O)(=O)Cc1noc2ccccc12 [Zonisamide],104.5 ± 0.95%,98.8 ± 1.9%
OC(CCN1CCCCC1)(c1ccccc1)C1CC2C=CC1C2 (configuration not stated) [Biperiden hydrochloride],104 ± 2.9%,105 ± 1.9%
COc1cc([S+](C)[O-])ccc1-c1nc2cccnc2[nH]1 (configuration not stated) [Sulmazole],99.4 ± 2.2%,98 ± 1.7%
CCCCN(CCCC)CCC(O)c1cc2c(Cl)cc(Cl)cc2c2cc(C(F)(F)F)ccc12 (configuration not stated) [Halofantrine hydrochloride],25.6 ± 6.2%,95.9%
N=C(N)NC(=N)NCCc1ccccc1 [Phenformin hydrochloride],96.9 ± 1.9%,91.5 ± 2.7%
C[C@@H]1C[C@H]2[C@@H]3C[C@H](F)C4=CC(=O)C=C[C@]4(C)[C@@]3(Cl)[C@@H](O)C[C@]2(C)[C@H]1C(=O)COC(=O)C(C)(C)C [Clocortolone pivalate],107 ± 4%,100 ± 5.7%
COC(=O)[C@H]1[C@H]2C[C@@H]3c4[nH]c5cc(OC)ccc5c4CCN3C[C@H]2C[C@@H](OC(=O)c2cc(OC)c(OC)c(OC)c2)[C@@H]1OC [Reserpine],107 ± 5.4%,107 ± 2.8%
Clc1ccc(C(Cn2ccnc2)OCc2ccsc2Cl)c(Cl)c1 (stereo not drawn) [Tioconazole],2.22 ± 1.6%,1.89 ± 0.84%
CC(=O)OCC(=O)[C@@]1(O)[C@H](C)C[C@H]2[C@@H]3CCC4=CC(=O)C=C[C@]4(C)[C@@]3(F)[C@@H](O)C[C@@]21C [Dexamethasone acetate],102 ± 4%,103 ± 3.7%
NS(=O)(=O)c1cc2c(cc1C(F)(F)F)NCNS2(=O)=O [Hydroflumethiazide],102 ± 2.4%,100 ± 3.1%
O=c1[nH]c(=O)n([C@H]2C[C@H](O)[C@@H](CO)O2)cc1F [Floxuridine],11.1 ± 3.8%,46.3 ± 9.3%
COc1ccc2cc([C@@H](C)C(=O)O)ccc2c1 [(R) -Naproxen sodium salt],84.5 ± 7%,87.2 ± 6.4%
Clc1ccc(COC(Cn2ccnc2)c2ccc(Cl)cc2Cl)cc1 (stereo not drawn) [Econazole nitrate],2.22 ± 0.64%,1.78 ± 0.52%
CC[C@H]1OC(=O)C[C@@H](O)[C@H](C)[C@@H](O[C@@H]2O[C@H](C)[C@@H](O[C@H]3C[C@@](C)(O)[C@@H](O)[C@H](C)O3)[C@H](N(C)C)[C@H]2O)[C@@H](CC=O)C[C@@H](C)C(=O)/C=C/C(C)=C/[C@@H]1CO[C@@H]1O[C@H](C)[C@@H](O)[C@@H](OC)[C@H]1OC [Tylosin],95.94 ± 0.32%,94.2 ± 1.9%
CCN1CCCC(OC(=O)C(c2ccccc2)c2ccccc2)C1 (stereo not drawn) [Piperidolate hydrochloride],106 ± 0.79%,105 ± 1.8%
"OCC(O)CN1CCN(c2ccccc2)CC1 (racemic) [Dropropizine (R,S)]",101 ± 1.6%,101.7 ± 0.63%
